Source: PubChem BioAssay (NCATS)
Inconclusive results are not listed. Values without a mark were called inactive. The source made the active and inactive calls. Calls follow the shape of the dose curve; as a rule, active = well fitted cell-killing curve with a large enough effect; inconclusive = small, poorly fitted or top-dose-only effect; inactive = flat fitted curve, though single readings scatter.

experiment: qHTS of pediatric cancer cell lines to identify multiple opportunities for drug repurposing: Primary screen for RD cells (AID 1347104); conditions: RD rhabdomyosarcoma viability, CellTiter-Glo luminescence, 48 h; series mostly up to 46 µM; activity change, negative = cytotoxic: at the top concentration; also: nearly all actives have a fitted effect of over 55% in size
Description: Drug repurposing or repositioning has been offered as a strategy for drug development in oncology programs. This approach has special potential for childhood cancers and other rare or orphan diseases, where the expected return on new drug development has been a disincentive to pharmaceuticals. […] In this project we exploit the poly-pharmacology of drugs to discover new indications via phenotypic screening of a panel of 19 well-characterized cell lines derived from solid tumors seen in children and adolescents. The goal is to identify approved drugs with previously unrecognized anticancer properties that has the potential to reveal new mechanisms and biological processes involved in carcinogenesis or drug resistance. We employed a titration-based paradigm (quantitative high-throughput screening or qHTS), where all compounds were tested at multiple concentrations for their effect on cell viability. Concentration-response curves (CRCs) were derived directly from the primary screen, and both potency and efficacy values were used to identify compounds with robust bioactivity profiles. We screened the NIH Chemical Genomics Center (NCGC) Pharmaceutical Collection (NPC) and Mechanism Interrogation Plate (MIPE) small molecule collections of approved and investigational compounds against these cell lines; and measured metabolically active cells after 48 hours of compound treatment as a proxy for cell viability. […] Assay Submitter: Nathalia J. Martinez, National Center for Advancing Translational Sciences, National Institutes of Health, Rockville, MD, USA; email: natalia.martinez@nih.gov Shen, M et al. Quantitative high-throughput phenotypic screening of pediatric cancer cell lines identifies multiple opportunities for drug repurposing. Oncotarget 2017 Dec 19;9(4):4758-4772. PMID 29435139.
The cells were obtained from University of North Carolina (UNC), Pediatric Preclinical Testing Program (PPT), and Coriell Institute (CI). qHTS cell viability assay: Cells were assayed in growth media at a density of 500-1,000 cells/well. Five microliters of cells were dispensed into 1,536-well, white, solid-bottom, TC-treated plates (Greiner Bio One) using a multidrop dispenser and incubated at 37 degrees C, 5% CO2, under a humidified atmosphere for 5 hours. Twenty-three nanoliters of compounds and controls (neutral control DMSO or positive control bortezomib at final concentration of 2.3 µM) were subsequently transferred by Kalypsys pintool. For primary screens, the MIPE collection was tested at 11-point dilutions (final concentrations range from 0.78 nM to 46 µM) and the NPC collection at 8-point dilutions (final concentrations range from 0.59 nM to 46 µM). Compounds tested in follow-up screens were assayed at 11-point dilutions. Cells were incubated for 48 hours, followed by addition of 3 µL of CellTiter-Glo (Promega). After a 15 min incubation at room temperature, samples were analyzed for luminescence intensity using a ViewLux High-throughput CCD imager equipped with clear filters.
Potency is read from the fitted curve at half-maximal effect.

| Structure (SMILES) | Potency | activity change, negative = cytotoxic |
| --- | --- | --- |
| C[C@@]12OC(=O)[C@]1([C@@H](O)[C@@H]1C=CCCC1)NC(=O)[C@H]2CCCl | 52.6 nM (active) |  |
| O=C(O)c1cc(Oc2ccc(C(F)(F)F)cc2Cl)ccc1[N+](=O)[O-] |  | 14.3% |
| COC1=CC(C)=C[C@@H](C)[C@@H](O)[C@@H](C)CC(C)=CC=C[C@H](OC)[C@H]([C@@H](C)[C@@H](O)[C@H](C)[C@@]2(O)C[C@@H](O)[C@H](C)[C@@H](C(C)C)O2)OC1=O | 1 nM (active) |  |
| Nc1ccc(Cl)cc1N |  | -13.1% [at 92.7 µM] |
| CC(O)CN1CCN(CC(=O)[O-])CCN(CC(=O)[O-])CCN(CC(=O)[O-])CC1.[Gd+3] (stereo not given) |  | 3.89% |
| O=C1CCC[C@@H]2[C@H]3CCCN4CCC[C@@H](CN12)[C@@H]34 |  | -2.82% |
| CCc1c(C(=O)C(N)=O)c2c(OCC(=O)O)cccc2n1Cc1ccccc1 |  | 9.87% |
| COc1ccc(CC2NCCc3cc(OC)c(OC)cc32)cc1OC (stereo not given) |  | -25.4% |
| CCCCCCCCCCCCCCCC[N+](C)(C)C | 13300 nM (active) |  |
| c1ccc2c(CN3CCNCC3)cccc2c1 |  | -17.7% |
| CCC(=O)OC1CCC2C3CCC4=CC(=O)CC[C@@]4(C)C3CC[C@]12C (stereo not given in full) |  | 7.73% |
| Fc1cc(Br)ccc1CBr |  | 9.31% |
| Oc1ccc2c3c1O[C@H]1c4[nH]c5c(c4C[C@@]4(O)[C@@H](C2)N(CC2CC2)CC[C@]314)C[C@@]1(O)[C@H]2Cc3ccc(O)c4c3[C@@]1(CCN2CC1CC1)[C@H]5O4 |  | 7.53% |
| O=C(Oc1ccc([N+](=O)[O-])cc1)N1CCN(Cc2cccc(Oc3ccccc3)c2)CC1 | 18700 nM (active) |  |
| CC(N[C@H]1C[C@H]1c1ccccc1)c1ccc2c(c1)OCCO2 (stereo not given in full) |  | 5.92% |
| CCOC(=O)Nc1ccc(NCc2ccc(F)cc2)cc1N | 26400 nM (active) |  |
| CC[C@@H]1[C@@H](C)O[C@@](O)([C@@H](C)[C@H](O)[C@H](C)[C@H]2OC(=O)C=CC=C[C@@H](C)[C@@H]([C@@H](C)[C@@H](O)[C@H](C)[C@@]3(O)C[C@H](O[C@H]4C[C@H](O)[C@H](O)[C@H](C)O4)[C@H](CC)[C@@H](C)O3)OC(=O)C=CC=C[C@@H]2C)C[C@H]1O[C@H]1C[C@H](O)[C@H](O)[C@H](C)O1 | 264 nM (active) |  |
| C[C@@H]1O[C@@H](O[C@@H]2C=C3CC[C@@H]4[C@@H](CC[C@]5(C)[C@H](c6ccc(=O)oc6)CC[C@@]45O)[C@@]3(C)CC2)[C@H](O)[C@H](O)[C@H]1O | 7.4 nM (active) |  |
| Nc1ccc(Sc2ccc(N)cc2)cc1 |  | -13.8% [at 92.7 µM] |
| C[C@]12CC[C@H]3[C@@H](CCC4=CC(=O)CC[C@@]43C)[C@H]1CC[C@H]2O |  | -7.54% |

| Structure (SMILES) | Potency | activity change, negative = cytotoxic |
| --- | --- | --- |
| CCOC(=O)c1c(C(C#N)=CN)c2ccc(Cl)c(Cl)c2n1C |  | -20.1% |
| CC(Cc1ccc(O)cc1)NCC(O)c1cc(O)cc(O)c1 (stereo not given) |  | 13.7% |
| CC(C)(C)NC[C@H](O)c1ccc(O)cc1Cl |  | 6.61% |
| COCCOCCO |  | 16.4% [at 92.7 µM] |
| C=C[C@@H]1CN2CCC1C[C@@H]2[C@@H](O)c1ccnc2ccccc12 (stereo not given in full) | 29600 nM (active) |  |
| OCCCBr |  | 15.7% [at 92.7 µM] |
| CC[C@H]1C=CC=CC[C@@H](C)[C@H](O)[C@@](C)(O)C(=O)[C@@H](C)[C@H](O)[C@@H](C)C(=O)[C@@H](C)[C@H](O)[C@@H](C)C=CC(=O)O[C@@H]2[C@@H](C)[C@H](CC1)O[C@]1(CC[C@H](C)[C@H](C[C@@H](C)O)O1)[C@H]2C | 23500 nM (active) |  |
| C[C@H]([C@H](O)CCC(C)(C)O)[C@H]1CC[C@@]2(O)C3=CC(=O)[C@@H]4C[C@@H](O)[C@@H](O)C[C@]4(C)[C@@H]3CC[C@]12C |  | 3.56% |
| Nc1ccc(Cl)cc1 |  | 7.11% [at 92.7 µM] |
| CC(C)N[C@@H]1CCn2c(=O)[nH]c3cccc(c32)[C@@H]1O | 3720 nM (active) |  |
| COCC1(CO)C(=O)C2CCN1CC2 (stereo not given) |  | -28.4% |
| CCC(=O)O[C@@H]1C=C2CCC3C(CCC4(C)C3CC[C@@H]4OC(=O)CC)C2CC1 (stereo not given in full) |  | 5.73% |
| CC(=O)Nc1ccc(OC[C@](C)(O)C(=O)Nc2ccc([N+](=O)[O-])c(C(F)(F)F)c2)cc1 |  | -14.7% |
| CN(C)[C@@H]1C(=O)C(C(N)=O)=C(O)[C@@]2(O)C(=O)C3=C(O)c4c(O)cccc4[C@@](C)(O)[C@H]3[C@H](O)[C@@H]12 |  | 4.9% |
| COc1cccc2c1[C@]13CCN(CC4CC4)[C@H](C2)[C@]1(OC)CCC(=O)C3 |  | 14.5% |
| O=C(O)CCCOc1ccc(Cl)cc1Cl |  | 16.2% [at 92.7 µM] |
| Clc1ccccc1C(c1ccccc1)(c1ccccc1)n1cccn1 |  | -5.19% |
| CC[C@@]1(O)C(=O)OCc2c1cc1n(c2=O)Cc2cc3ccccc3nc2-1 | 743 nM (active) |  |
| CCO/N=C(\CC)C1=C(O)CC(c2c(C)cc(C)cc2C)CC1=O (stereo not given) |  | 5.83% [at 92.7 µM] |
| O=C(Nc1ccncc1)C(=O)c1cn(Cc2ccc(Cl)cc2)c2ccccc12 | 46.9 nM (active) |  |
